We go through 16 compounds from PubChem BioAssay (NCI).

Some test systems named below: EKVX NSCLC; SN12C renal; UO-31 renal; TK-10 renal; CAKI-1 renal; A498 renal; ACHN renal; CCRF-CEM leukemia; MOLT-4 leukemia; SR leukemia.
What all share (assay): NCI-60 one-dose screen, 48 h (100 = growth as untreated, 0 = no growth, -100 = all killed)
Common to all, as to conditions: 10 µM

Molecules are shown by their SMILES. The panel holds about 83,000 compounds, 20% with a hit somewhere; the sample as a whole holds those more often.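 Note: values are percent growth. 100 is the growth of untreated cells, values between 100 and 0 indicate rising inhibition; between -100 and 0 indicates cell death.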 Unmarked numbers belong to inactive results. Calls of active or inactive are those of the source. How the source made its calls: active means growth percent below 10; inactive means the rest.

As to `O=c1c2ccccc2nc(SCCN2CCCCC2)n1CCc1ccccc1`, the growth with EKVX NSCLC was 70.7%; in the test on SN12C renal it was 81.5%; with UO-31 renal it was 57.2%; with TK-10 renal, 97.2%; with CAKI-1 renal, 73.9%; with A498 renal, 83.1%.
Take `COc1cc(CNCCCCCCN2C(=O)c3cccc4cccc(c34)C2=O)ccc1O`: the growth in the test on EKVX NSCLC is 89.3%; in the test with SN12C renal it was 70.5%; in the test with UO-31 renal it was 23.8%; in the test with TK-10 renal, 85.4%; in the test with ACHN renal, 63.7%; in the test with CCRF-CEM leukemia it was 45.4%. The growth is 49.2% in the test with MOLT-4 leukemia and 0.634% (active) in the test with SR leukemia.
Consider `Cc1cc(N(CCCNc2ccnc3cc(Cl)ccc23)Cc2ccc3c(c2)OCO3)nc(N2CCOCC2)n1`, for which the growth in the test on EKVX NSCLC was 66.5%; with SN12C renal, 44.7%; in the test with UO-31 renal, 3.36% (active); in the test with TK-10 renal, 13.9%; in the test with ACHN renal, 14.3%; in the test on A498 renal, 54.1%. Moreover, the values for the growth in the test with CCRF-CEM leukemia and with SR leukemia were -8.38% (active) and -27.7% (active), respectively.
As for `Cc1nc2ccccc2c(N)c1-c1cc(C)c2c(C)nc3ccccc3c2n1`, the growth was 68.4% in the test with EKVX NSCLC; 57.9% with SN12C renal; -95.7% (active) in the test on UO-31 renal; 14.3% with TK-10 renal; -92.4% (active) with ACHN renal; -12.9% (active) with A498 renal. Besides, the growth is -42.1% (active) in the test on CCRF-CEM leukemia, -50.8% (active) in the test on MOLT-4 leukemia and -39.5% (active) in the test on SR leukemia.
As for `CCN(CC)CCOc1nc2ccc(OC)cc2c2c1-c1ccc(OC)cc1C2=O`, the growth is 25.2% in the test with EKVX NSCLC; 29.3% with SN12C renal; -44.4% (active) in the test with UO-31 renal; 8.74% (active) in the test with TK-10 renal; -4.67% (active) with CAKI-1 renal; 25.4% with A498 renal. Moreover, the growth with CCRF-CEM leukemia was 5.22% (active); in the test on MOLT-4 leukemia, 3.68% (active); in the test with SR leukemia, -14.8% (active).
For `CCN(CC)CCN1CC(=O)Nc2cc(Cl)ccc21`, the growth is 101% in the test on EKVX NSCLC; 103% in the test with SN12C renal; 82% in the test with UO-31 renal; 114% in the test on TK-10 renal; 90.7% with CAKI-1 renal; 87.6% in the test with A498 renal. For the same compound, the growth was 101% in the test with CCRF-CEM leukemia, 105% in the test with MOLT-4 leukemia and 114% with SR leukemia.
Turning to `CC(C)(C)c1ccc(N2CSC(=S)N(c3ccc(C(C)(C)C)cc3)C2)cc1`, the growth with EKVX NSCLC is 84.1%; in the test on SN12C renal, 99.6%; with UO-31 renal, 79.4%; in the test with TK-10 renal, 111%; in the test with ACHN renal it was 89%; in the test with A498 renal, 107%. The growth in the test with MOLT-4 leukemia was 100%; with SR leukemia, 112%.
Turning to `O=C1ON=[N+](c2ccc(Cc3ccc([N+]4=NOC(=O)C4CN4CCOCC4)cc3)cc2)C1CN1CCOCC1` (stereo not given), the growth in the test with EKVX NSCLC is 69.9%; in the test on SN12C renal, 80.3%; in the test on UO-31 renal it was 44.3%; in the test on TK-10 renal, 74.5%; with CAKI-1 renal, 49.3%; in the test on A498 renal it was 53.7%. Further, the growth with CCRF-CEM leukemia is 63.9%; in the test with MOLT-4 leukemia it was 68.4%.
Take `Clc1ccc(-c2cn(-c3ccccc3)c(-c3ccccc3)n2)c(Cl)c1`: the growth in the test on EKVX NSCLC is 50.5%; in the test on SN12C renal, 12.2%; in the test on UO-31 renal, -66.9% (active); in the test on TK-10 renal it was -82.9% (active); in the test with CAKI-1 renal, -22.8% (active); with A498 renal, -28.3% (active). Also, the growth is 34.8% in the test on CCRF-CEM leukemia, 6.15% (active) in the test on MOLT-4 leukemia and -51.6% (active) in the test with SR leukemia.
As for `Cc1cc(Cl)nc(N(CCCNc2ccnc3cc(Cl)ccc23)Cc2cccs2)n1`, the growth in the test on EKVX NSCLC was 36.4%; with SN12C renal it was 33%; with UO-31 renal, 5.57% (active); with TK-10 renal it was 28.4%; in the test on ACHN renal, 25.8%; in the test with A498 renal, 19.6%. Also, the growth was 2.62% (active) with CCRF-CEM leukemia, -17.6% (active) in the test with MOLT-4 leukemia and -21.3% (active) with SR leukemia.
As for `Cc1ccc(NC(=O)Nc2nc3ccccc3s2)cc1NC(=O)Nc1nc2ccccc2s1`, the growth with EKVX NSCLC is 99.1%; with SN12C renal, 86.9%; with UO-31 renal, 66.8%; with TK-10 renal, 111%; with ACHN renal, 83.7%; in the test on A498 renal it was 93%. Further, the growth is 74.2% with CCRF-CEM leukemia, 82.4% in the test on MOLT-4 leukemia and 55.5% in the test on SR leukemia.
On to `COc1ccc(-c2cc(-c3cccc(NS(C)(=O)=O)c3)nc(N)c2C#N)cc1`, for which the growth in the test on EKVX NSCLC was 22%; in the test on SN12C renal, 43.3%; with UO-31 renal it was 31.9%; in the test with TK-10 renal, 67.5%; in the test with ACHN renal it was 36.4%; in the test with CCRF-CEM leukemia, 19%. For the same compound, the growth in the test on MOLT-4 leukemia was 19.7%; in the test on SR leukemia, 16.1%.
Consider `O=C(Nc1cccc(Cl)c1)Nc1nccs1`, for which the growth was 98.1% in the test with EKVX NSCLC; 87.7% in the test with SN12C renal; 89.9% in the test with UO-31 renal; 109% with TK-10 renal; 98.5% in the test on ACHN renal; 99.2% with A498 renal. For the same compound, the growth was 101% in the test with MOLT-4 leukemia and 78.5% in the test with SR leukemia.
Take `Cc1ccc(NC(=O)Nc2c(Cl)cccc2Cl)cn1`: the growth in the test on EKVX NSCLC was 58.8%; with SN12C renal, 105%; in the test on UO-31 renal, 72.1%; in the test on TK-10 renal it was 128%; in the test with ACHN renal it was 95.5%; in the test on A498 renal, 106%. Also, the values for the growth in the test on CCRF-CEM leukemia, in the test with MOLT-4 leukemia and in the test on SR leukemia were 69.5%, 86.9% and 59.1%, respectively.
As for `COC(=O)C(=C\c1ccc2c(c1)OCO2)/C(=C/c1ccc2c(c1)OCO2)C(=O)OC`, the growth was 97% in the test with EKVX NSCLC; 112% in the test with SN12C renal; 90.3% in the test with UO-31 renal; 100% in the test with TK-10 renal; 94.7% in the test on CAKI-1 renal; 106% in the test on A498 renal. For the same compound, the figures for the growth with CCRF-CEM leukemia, in the test on MOLT-4 leukemia and in the test with SR leukemia were 101%, 105% and 98.8%, respectively.
Regarding `CC(=O)OCc1cc(-c2nc3ccccc3[nH]c2=O)nn1-c1ccc(Cl)cc1`, the growth was 104% with EKVX NSCLC; 105% in the test on SN12C renal; 98.2% with UO-31 renal; 119% with TK-10 renal; 102% with ACHN renal; 100% in the test with A498 renal. Besides, the growth in the test with CCRF-CEM leukemia was 97.9%; with MOLT-4 leukemia it was 87.6%; in the test on SR leukemia, 105%.
